From PubChem BioAssay AID1259416 (Broad Institute, 2018)
Values joined by “and” are separate entries in the source; they are usually repeats but may differ in a detail not shown here. Identical values can stand only once. The whole screen tested about 69,000 compounds, of which about 2,600 (3.8%) were called active. Rule as the data show it: active = activity change below about -70% (passing the limit was not always enough); inconclusive = no clear call, values can overlap the other calls. This excerpt belongs to a sample that is enriched for actives. Some compounds were tested as several samples or in several runs, with calls that do not always agree.

Test: inhibitors of Toxoplasma growth in IFN-γ-primed hosts – cell-based, primary screen (AID 1259416);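 also: host cells are HeLa cells infected with Toxoplasma gondii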
Conditions: Toxoplasma gondii growth in IFN-gamma-treated host cells; stronger effect = lower value; concentration not given here

Compound	activity change, negative = inhibition
c1ccc2c(c1)[I+]c1ccccc1-2	-75.9% (active) and -69.4% (inactive)
COc1ccc(CN2CCCC23CCCN(C(=O)Cc2ccc(Cl)cc2)C3)cc1F (stereo not drawn)	84.8% (inactive)
CC(C)N1C[C@H]2CN(C(=O)c3cccs3)C[C@@H]2C1	13.5% (inactive)
CNC(=O)[C@H]1CC2CN(C(=O)Cc3cccs3)CC2N1C (stereo partly drawn)	-9.27% (inactive)
CC(Cc1ccccn1)N(C)Cc1ncc[nH]1 (stereo not drawn)	15.6% (inactive)
COc1ccc2c(c1)C1(CCN(C(=O)C(C)(C)NC(=O)OCc3ccccc3)CC1)CC2CC(=O)O (stereo not drawn)	0.749% (inactive)
CC(C)c1ccc(NC(=O)c2cc3cccnc3n(Cc3ccc(Cl)cc3)c2=O)cc1	70.6% (inactive)
C/C=C/c1ccc(C2[C@@H]3CN(S(C)(=O)=O)C[C@H]2N3)cc1 (stereo partly drawn)	4.19% (inactive)
O=C(Nc1ccccc1)c1c(O)c2cccnc2n(Cc2ccccc2)c1=O	-29% (inactive)
CC[N+]1(C)CCCC(OC(=O)C(O)(c2ccccc2)c2ccccc2)C1 (stereo not drawn)	-81.7% (active) and 11.1% (inactive) and 46.8% (inactive)
COc1ccc(OC)c(NC(=O)c2cc3cccnc3n(Cc3ccccc3F)c2=O)c1	10.9% (inactive)
CC(C)(Cc1c[nH]c2ccc(Cl)cc12)NCCOc1ccccc1OCC1CC1	-75.1% (active) and -81.3% (active)
Cc1cc(C)cc(NC(=O)c2c(O)c3cccnc3n(Cc3ccccc3)c2=O)c1	135% (inactive)
CC(NC(=O)c1c(O)c2cccnc2n(Cc2ccccc2)c1=O)c1ccccc1 (stereo not drawn)	-120% (active)
CCN1CCO[C@@H]2CN(Cc3ccc4ccccc4n3)C[C@H]2C1	-44.8% (inactive)
CN(Cc1ncc[nH]1)C1CCC2(CCNCC2)CC1	-23.6% (inactive)
CC(=O)O[C@H]1CC[C@@]2(C)C(=CCC3C2CC[C@]2(C)C(=O)CCC32)C1 (stereo partly drawn)	-55.1% (inactive)
O=C(Nc1cccc(F)c1)N1CC2CNC(C2)C1 (stereo not drawn)	-49% (inactive)
COc1cc([C@@H]2c3cc4c(cc3[C@H](OC(C)=O)[C@H]3COC(=O)[C@H]23)OCO4)cc(OC)c1OC	-81.8% (active)
CO[C@@H]1CCN(C(=O)c2ccc(C)cn2)[C@H]2CN(CC3CC3)C[C@@H]12	294% (inactive)
c1cc(-c2cccc3c2CCNC3)cc(-n2cnnc2)c1	-1.55% (inactive)
CCc1ccc(NC(=O)c2cc3cccnc3n(Cc3ccccc3F)c2=O)cc1	49.4% (inactive)
CN1CCC2(COCc3cnc(NCc4ccco4)nc32)C1 (stereo not drawn)	-59.4% (inactive)
Cc1nc(N2CCCN3CCC[C@H]3C2)c2cnn(C)c2n1	2.34% (inactive)
COc1ccc(NC(=O)c2cc3cccnc3n(Cc3ccc(Cl)cc3)c2=O)c(OC)c1	113% (inactive)
CCc1cnc(C)nc1N1CCC2(CC1)CN(C)CCN2C	-5.22% (inactive)
C=CCNC(=O)c1cn(Cc2ccc(C)o2)cc(C(=O)N2CCCCCCC2)c1=O	-1.9% (inactive)
CCCCCCCCCCCCCC(=O)O[C@@H]1[C@@H](C)[C@@]2(O)[C@@H](C=C(CO)C[C@]3(O)C(=O)C(C)=C[C@@H]23)[C@@H]2C(C)(C)[C@]12OC(C)=O	-78.2% (active) and -67.3% (inactive)
